Test results published in PubChem BioAssay (NCI).
About 83,000 compounds went through this panel and 20% of them were active in at least one assay; those are over-represented in the sample as a whole.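 Assay: single dose, 48 h. Readout: percent growth (0 = no net growth; negative = cell death). Active: <10.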 Values without a mark were called inactive. Active and inactive are the calls of the source.

Assays:
Assay in all cases: NCI-60 one-dose screen, 48 h (100 = growth as untreated, 0 = no growth, -100 = all killed)
Conditions in all cases: 10 µM unless noted
SR leukemia = test system: SR leukemia
RPMI-8226 leukemia = test system: RPMI-8226 leukemia
OVCAR-8 ovarian = test system: OVCAR-8 ovarian
OVCAR-5 ovarian = test system: OVCAR-5 ovarian
OVCAR-4 ovarian = test system: OVCAR-4 ovarian
SK-OV-3 ovarian = test system: SK-OV-3 ovarian
IGROV1 ovarian = test system: IGROV1 ovarian
OVCAR-3 ovarian = test system: OVCAR-3 ovarian
HS 578T breast = test system: HS 578T breast
NCI/ADR-RES ovarian = test system: NCI/ADR-RES ovarian

| Structure (SMILES) | growth (SR leukemia) | growth (RPMI-8226 leukemia) | growth (OVCAR-8 ovarian) | growth (OVCAR-5 ovarian) | growth (OVCAR-4 ovarian) | growth (SK-OV-3 ovarian) | growth (IGROV1 ovarian) | growth (OVCAR-3 ovarian) | growth (HS 578T breast) | growth (NCI/ADR-RES ovarian) |
| --- | --- | --- | --- | --- | --- | --- | --- | --- | --- | --- |
| O=C(N/N=C/c1ccc(-c2cccc([N+](=O)[O-])c2)s1)c1[nH]c2ccc(Br)cc2c1-c1ccccc1 | 69.9% | 89.2% | 95.9% | 106% | 82.1% | 93.4% | 102% | 62.1% | 82.4% | 105% |
| COc1cc(/C=C/C(=O)c2cnn(-c3cc(=O)[nH]c4ccc(Cl)cc34)c2C)cc(OC)c1OC | -11.6% (active) | -31.7% (active) | -0.426% (active) | -52.3% (active) | 17.7% | -6.03% (active) | -35.3% (active) | -61.7% (active) | 23.9% | -20.3% (active) |
| NS(=O)(=O)c1ccc(Nc2nc(N/N=C/c3cc(Br)c(O)c(Br)c3)nc(Nc3ccccc3)n2)cc1 | -12.1% (active) | 79.4% | 57.7% | 106% | 71.2% | 99.7% | 59.5% | 20.2% | -8.25% (active) | 98% |
| O=C(NNC(=S)NC(=O)c1ccccc1)c1ccc(OCc2nc3ccc(Cl)cc3[nH]2)cc1 | 0.144% (active) | 5.01% (active) | -9.91% (active) | -43.7% (active) | 16.3% | -17.5% (active) | -46.5% (active) | 10.5% | 3.54% (active) | -25.3% (active) |
| CC(=O)C[n+]1cccc2c3ccccc3ccc21 | 66.3% | 64% | 81.5% | 103% | 63.8% | 96.1% | 95.2% | 70% | 102% | 107% |
| N#Cc1ccc(C(=O)NNC(=O)CSc2nc3sc4c(c3c(=O)n2-c2ccc(Cl)cc2)CCCC4)cc1 | 47.6% | 54.6% | 34.4% | 31.9% | 73.8% | 72.7% | 30.7% | 91.8% | 59.4% | 67.3% |
| Nc1nnc(-c2cncc(Br)c2)c(-c2c[nH]c3ccc(Cl)cc23)n1 | 54.1% | 48.5% | 89.8% | 94.2% | 56.2% | 103% | 68.6% | 100% | 76.6% | 63.5% |
| CC1=C(C(=O)Nc2ccccc2)C(c2cccc3ccccc23)n2c(nc3ccccc32)N1 (stereo not given) | 72.4% | 76.9% | -0.819% (active) | 76.3% | 42.3% | -2.39% (active) | 68% | 38.6% | -13.9% (active) | 32.2% |
| CNS(=O)(=O)N1CCc2c(Br)c3c(c(OC)c2C1CCc1ccccc1)OCO3 (stereo not given) | 4.75% (active) | 2.66% (active) | 9.92% (active) | -40% (active) | -2.26% (active) | 16.2% | -6.68% (active) | -48.8% (active) | -22.4% (active) | -10.9% (active) |
| CCOc1ccccc1[C@H]1C(C(=O)c2ccc(Cl)cc2)C2(N[C@@H]1c1ccccc1)C(=O)Nc1ccccc12 (stereo not given in full) | -38% (active) | 10.9% | 28% | 14.5% | 17.7% | 26% | 17.9% | 25.5% | 6.17% (active) | -40.6% (active) |
| COC(=O)c1ccc(-c2c(-c3ccccc3)c(F)c3oc(C(=O)OC)c(N)c3c2-c2ccccc2)cc1 | 76.9% | 101% | 105% | 96.6% | 97.6% | 98.7% | 102% | 103% | 91.1% | 94.3% |
| COc1ccc(-c2nc3ccc(-c4nnc(SCc5ccccc5)o4)cc3[nH]2)cc1 | 6.93% (active) | 7.16% (active) | -36.8% (active) | 46.8% | -57.7% (active) | 5.77% (active) | -17.1% (active) | -33.1% (active) | -17.5% (active) | -65.6% (active) |
| CC[C@]12C=CCN3CC[C@@]4(c5ccc(OC)cc5N(C)[C@H]4[C@@](O)(C(=O)OC)[C@@H]1OC(=O)CCC[P+](c1ccc(OC)cc1)(c1ccc(OC)cc1)c1ccc(OC)cc1)[C@@H]32 | 15% | -45.5% (active) | -86.2% (active) | -96.5% (active) | -75.3% (active) | -85.1% (active) | -92.1% (active) | -73.6% (active) | -65.4% (active) | 79.9% |
| O=c1[nH]c2ccccc2cc1COc1ccc(Nc2nccc(-c3ccc(Cl)cc3)n2)cc1 | 103% | 108% | 102% | 106% | 95.6% | 94.5% | 102% | 138% | 85.7% | 101% |
| Cn1cc(Nc2ncnc(-c3ccc(N4CCCC4)c(C#N)c3)n2)cn1 | 28.7% | 83.9% | 84.4% | 85.4% | 78.9% | 76.4% | 51.7% | 81.6% | 41.3% | 67.3% |
| CNc1nc2ccccc2n2c(-c3ccc(O)c(O)c3)cnc12 | 6.32% (active) | 9.2% (active) | 11.9% | 14.9% | 34.7% | 16.5% | 7.31% (active) | -5.33% (active) | 1.79% (active) | 6.86% (active) |
| Fc1ccc(Nc2nnc(-c3c[nH]c4ccccc34)o2)cc1 | 70.4% | 24.7% | 85.5% | 105% | 81.1% | 83.6% | 50.8% | 107% | 82% | 74.6% |
| COc1cc2cc(C(=O)N3C[C@@H](CCl)c4c3cc(OC(=O)N(CCC(=O)N3CCN(C)CC3)C3CCCCC3)c3ccccc43)[nH]c2c(OC)c1OC | -38.8% (active) | -30.3% (active) | -48.3% (active) | -59.1% (active) | -83.5% (active) | -57.7% (active) | -59.2% (active) | -65.3% (active) | -34% (active) | -62.1% (active) |
| CC1=C(C(=O)OCc2ccccc2)C(c2cccc3ccccc23)n2c(nc3ccccc32)N1 (stereo not given) | 19% | 15.3% | 31.2% | 41% | 46.7% | 25.2% | 31.3% | -6.62% (active) | 5.52% (active) | -6.92% (active) |
| Cc1nn(-c2ccccc2)c2ncn(CC(=O)N/N=C/c3ccccc3O)c(=O)c12 | 13.3% | 45.4% | 19.7% | 63.2% | 39.4% | 37.7% | 40.6% | 18% | 54.9% | 23.3% |
| O=C(Nc1ccc(S(=O)(=O)N2CCCCC2)cc1)C(Cl)Cl | 95.7% | 110% | 111% | 127% | 104% | 118% | 135% | 114% | 119% | 114% |
| C=CC[n+]1cccc2c3ccccc3ccc21 | 46.5% | 27.6% | 41.1% | 70.8% | 42% | 77% | 72.5% | 35.9% | 43.7% | 97.2% |
| Cc1ccc(-c2cc(C(=O)N=Nc3c(O)[nH]c4ccc(F)cc34)c3ccccc3n2)cc1 | 56.8% | 103% | 16.8% | 70% | 1.07% (active) | 94.3% | 52.9% | 95.3% | 32.1% | 3.61% (active) |
| Nc1cc2ccccc2c(=O)n1NC(=O)c1ccc(Br)cc1 | 72.5% | 92.1% | 98.6% | 97.8% | 91% | 115% | 101% | 79.2% | 102% | 93% |
| CCCn1c(NC(=O)c2cccc(C(N)=O)c2)nc2cc(CN3CCCCC3)ccc21 | 41.5% | 80.7% | 117% | 99% | 90.2% | 83.4% | 88.5% | 101% | 119% | 114% |
